Out of some 190,000 compounds screened, about 1,300 (0.68%) were called active. The full list was thinned out, with actives kept by preference. Unmarked numbers belong to inactive results. Cut-off read from the data, not from the text of the source: active = inhibition above about 50%; inactive = the rest.

For the assay, the target named is Mannose-6-phosphate isomerase (Homo sapiens) (UniProt P34949). Nature of the assay: MPI inhibition at elevated mannose 6-phosphate – biochemical, fluorescence intensity, high mannose 6-phosphate, primary screen (AID 1220). The settings on record: recombinant PMI enzyme, coupled fluorescence intensity; at 20 µM; active compounds read high.
Chain of Mannose-6-phosphate isomerase (Homo sapiens) (P34949 whole entry, looked up): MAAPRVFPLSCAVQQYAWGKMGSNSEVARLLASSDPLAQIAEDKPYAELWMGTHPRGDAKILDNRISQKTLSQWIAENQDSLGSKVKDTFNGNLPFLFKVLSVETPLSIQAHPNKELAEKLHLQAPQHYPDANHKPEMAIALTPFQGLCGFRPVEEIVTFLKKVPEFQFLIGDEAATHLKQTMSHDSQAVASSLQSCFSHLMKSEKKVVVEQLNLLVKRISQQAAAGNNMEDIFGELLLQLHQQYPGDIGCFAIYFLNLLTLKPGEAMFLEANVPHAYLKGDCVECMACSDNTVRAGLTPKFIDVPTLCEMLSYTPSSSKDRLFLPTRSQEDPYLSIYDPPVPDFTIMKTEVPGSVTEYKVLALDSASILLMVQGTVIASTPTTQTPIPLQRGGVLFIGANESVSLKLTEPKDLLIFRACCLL
For the compound `CCOC(=O)/C(C#N)=C1/C(=O)N(Cc2ccccc2)c2ccccc21`, the inhibition was 66.7% (active). The result for `Cc1ccc(SCCC(=O)NCCSCc2ccccc2C)cc1` reads 8.3%; that for `O=C(CSc1nnc(COc2ccccc2)n1Cc1ccco1)NCc1ccco1`, 2.2%.

`CC(=O)N1CCN=C1SCc1ccc(C)cc1`: the inhibition is 5.8%.

Take `CC(NC(=O)C1CCCN1C(=O)OCc1ccccc1)c1ccccc1` (stereo not given): the inhibition was -0.5%. As to `O=C(/C=C/c1c[nH]c2ccccc12)c1cccc2ccccc12`, the inhibition was 42%.

For `COc1ccc(/C(O)=C2/C(=O)C(=O)N(CC3CCCO3)C2c2ccc(O)c(OC)c2)cc1` (stereo not given), the inhibition is 5.8%. In the case of `N#Cc1cnc2c(-c3ccccc3)c(-c3ccccc3)nn2c1N`, the inhibition was 15.3%. For `COc1ccc(CNC(=O)c2c(N)n(CCCN3CCOCC3)c3nc4ccccc4nc23)cc1` the value was 20.1%; for `CCOC(=O)N1CCN(S(=O)(=O)c2ccc(C(=O)Nc3ccc4c(c3)C(=O)NC4=O)cc2)CC1`, 14.7%. For the compound `COc1ccc2ccccc2c1C(=O)/C=C\c1ccoc1`, the inhibition was 50% (active). For `COc1ccc(C(C(=O)Nc2ccc3c(c2)OCO3)N(C)C(=O)Cc2c[nH]c3ccccc23)cc1` (stereo not given) the value was 18.8%; for `C/C(=N\Nc1ccc(F)cc1F)c1ccc(N2CCOCC2)cc1`, -144%.

Regarding `O=[N+]([O-])c1cc2oc3c(c2c(C=NCc2ccccc2)c1O)CCCC3`, the inhibition is 50.7% (active). The result for `O=C(c1cnn(-c2ccccc2)c1)c1ccccc1O` reads 10.1%; that for `CCN(CC(=O)Nc1cccc(C(C)=O)c1)S(=O)(=O)c1ccc(C)cc1`, -6.4%. As for `COc1ccc(N2CSC3=C(C#N)C(c4cc(OC)c(OC)cc4OC)CC(=O)N3C2)c(OC)c1` (stereo not given), the inhibition is 36.9%. For `Cc1ccc(NC(=S)/C(=C(\[O-])c2ccc(Cl)s2)[n+]2cccc(CO)c2)cc1C` the value was 10.4%. The result for `COc1ccc(C(=O)CSc2nnc(CNC(=O)c3ccc(OC)cc3)n2C)cc1` reads -5.4%; that for `CCOC(=O)/C(C#N)=C/c1cc2ccccc2nc1Cl`, 21.1%; that for `CCn1c(SCC(=O)N2CCCCC2C)nc2ccsc2c1=O` (stereo not given), -3.6%. In the case of `CCCCn1c(NS(=O)(=O)c2ccc(C)cc2)c(S(=O)(=O)c2ccccc2)c2nc3ccccc3nc21`, the inhibition is 54.9% (active).

`COC(=O)c1cccc(NS(C)(=O)=O)c1C`: the inhibition is -5.8%. The result for `COc1cc(OC)c([N+](=O)[O-])cc1/C=N/NC(=O)c1ccncc1` reads 58.7% (active). `O=C(OC1CCN(c2ncc(C(F)(F)F)cc2Cl)CC1)c1ccccc1`: the inhibition was 11.4%. For `COc1cccc(C2=NOC(C(=O)NC(C)C)C2)c1` (stereo not given) the value was 3.6%; for `COc1ccccc1-n1c(N)c(C(=O)NCC2CCCO2)c2nc3ccccc3nc21` (stereo not given), -18.2%. The result for `O=C(O)C1=C[C@@H](c2csc3ccccc23)C[C@@H](OCCCCO)O1` reads 1.5%. Consider `CC(C)(C)n1nnnc1SCC(=O)Nc1nn(-c2ccccc2)nc1C(N)=O`, for which the inhibition was 0.7%. For `Cc1cc(C)n(-c2cc(N3CCOCC3)nc(-c3ccccc3)n2)n1` the value was 8.9%. For `CC1=NN(c2nc(-c3ccc(C)cc3)cs2)C(=O)C1N=Nc1ccc2ccccc2c1` (stereo not given), the inhibition was 10.1%. The result for `CC(=O)N1c2ccccc2C2(O)N=C(C)SC12` (stereo not given) reads 52.8% (active); that for `O=C(CNc1cccc2ccccc12)N/N=C/c1ccc([N+](=O)[O-])o1`, 60.4% (active); that for `CCOC(=O)C1(C)C=C(Nc2ccc(C)cc2)C(=O)N1c1ccc(C)cc1` (stereo not given), -5.2%. As for `CCOC(=O)c1cc2occc2n1CC(=O)Nc1ccc(OC)cc1OC`, the inhibition is 9%. For `COc1cc(N2CCCC2)c(OC)cc1/C=C(/C#N)c1cccc(F)c1` the value was 11.2%; for `CCCN1Cc2cccc(C(=O)N3CCN(c4ccccc4)CC3)c2C1=O`, 1%; for `COc1ccccc1C(=O)OCC(=O)Nc1ccc(Cl)cn1`, 6.1%.

Regarding `COc1ccc(OC)c(N=c2ssnc2Cl)c1`, the inhibition was 67.4% (active). The result for `COc1ccc(N2CCC(CNC(=S)Nc3cccc(C)c3)C2)cc1` (stereo not given) reads 50.4% (active); that for `Cc1cc(NC(=O)COC(=O)CCCOc2ccc(Cl)cc2C)no1`, 4.5%; that for `COc1ccc(S(=O)(=O)N2CCCCC2)cc1NC(=S)Nc1cccc(Cl)c1C`, 7.7%. With `O=C(O)C1CC(O)CN1c1nc(Cl)ccc1[N+](=O)[O-]` (stereo not given), the inhibition was 64.1% (active). `CCCCc1cc(=O)oc2cc(C)cc(O)c12`: the inhibition is 7.5%. For `COc1ccc(/C=C2\CC/C(=C\c3ccc(OC)cc3OC)C2=O)c(OC)c1` the value was 13.5%; for `COc1cc(C2CC(=O)N3CN(Cc4ccco4)CSC3=C2C#N)ccc1OCc1ccccc1` (stereo not given), 74.4% (active); for `CC(=O)NC(Cc1ccccc1)c1ccc2c(c1)OCCCO2` (stereo not given), 4.4%. Consider `Oc1ccc(CCC2CCCCN2Cc2nc(C3CC3)no2)cc1` (stereo not given), for which the inhibition is 5.5%. The result for `O=C(O)c1ccc2c(c1)CCC2` reads 0.1%. Consider `COc1ccc(NC(=O)c2ccc3snnc3c2)cc1`, for which the inhibition is -1.3%. The result for `CCCS(=O)(=O)c1c(S(=O)(=O)CCC)c2ccc(C(N)=O)cn2c1C(=O)c1ccc(OC)cc1` reads 14%; that for `CCOc1cc(N2CCOCC2)c(OCC)cc1NC(=O)CSc1n[nH]c(N)n1`, 37.1%. `CCCN1C(=O)/C(=C\C=C2/C=CN(CC)c3ccccc32)SC1=S`: the inhibition was 65.3% (active). The result for `Cc1c(Nc2ncnc3nc[nH]c23)c(=O)n(-c2ccccc2)n1C` reads 1.1%. On to `COc1ccc(C(=O)OCC(=O)N2C(C)CCCC2C)cc1[N+](=O)[O-]` (stereo not given), for which the inhibition was -0.8%. As to `O=C(Nc1ccc(F)cc1)Nc1cc(OCC(F)(F)F)cc(OCC(F)(F)F)c1`, the inhibition was 8.1%. The result for `O=c1[nH]c2cc3c(cc2cc1CN(Cc1nnnn1CC1CCCO1)C1CCCCC1)OCO3` (stereo not given) reads 5.5%; that for `O=C1CC(C(=O)N(c2ccccc2)C(C(=O)NC2CCCC2)c2ccncc2)CS1` (stereo not given), 0.6%. For `CCOC(=O)N1CCN(C(=O)CSCc2ccc(Br)cc2)CC1` the value was 1.1%. The result for `O=[N+]([O-])c1cccc(S(=O)(=O)c2cccc([N+](=O)[O-])c2)c1` reads -1.5%; that for `CN1c2cccc3cccc(c23)N(C)C1c1cccs1`, 58.6% (active); that for `Cc1ccccc1OCCOc1ccccc1C=C(C#N)C#N`, 16.3%.

On to `CCSc1nnc(-c2ccccc2N)c(=O)[nH]1`, for which the inhibition was -2%. In the case of `COc1ccc(NC(=O)/C(N=Nc2cc(S(=O)(=O)Nc3ccc(OC)cc3)ccc2OC)=C(\C)O)cc1`, the inhibition was -1%. `O=C(CCc1nnc(CCCc2ccccc2)o1)NCCc1ccccc1`: the inhibition was -1.7%.
